The structures appear in SMILES notation. Screen size: about 12,000 compounds; about 45 (0.4%) were called active. This is one part of a sample in which actives are shown more often than they occur. Rule as the data show it: active = inhibition mostly above about 83% (no sharp cut-off); inactive = mostly below about 52%.

The inhibition is the change of the read-out against control, counted positive when it falls.

Assay [1] is described as follows: BmaI1 acyl-homoserine lactone synthase inhibition – biochemical, fluorescence intensity, with counterscreen (AID 720554). The following applies: BmaI1 enzyme assay, measured here: counterscreen fluorescence % control, concentration not given here. On the technique in general: The purpose of a counterscreen is to sort out artefacts and off-target activity.
The subject of assay [2] is acyl-homoserine lactone synthase BmaI1 (Burkholderia mallei ATCC 23344). The description is as above. The following applies: BmaI1 enzyme assay, stronger effect = higher value, concentration not given here.

Consider `CCOC(=O)C1CCN(C(C)C(=O)Nc2ccc(C(C)C)cc2)CC1` (stereo not given), for which the inhibition in assay [1] is 3%; in assay [2], 9.5% (inactive).

As for `CN(C)S(=O)(=O)c1cccc(-c2nnc3n2N=C(c2cccs2)CS3)c1`, the values for the inhibition in assay [1] and in assay [2] were -1% and 87.5% (active), respectively.

For the compound `Cc1ccc(NC(=O)Nc2ccc(N(C)C)cc2)cc1`, the inhibition in assay [1] was 3.5%; in assay [2] it was 98.5% (active).

With `CN1/C(=C\C=Nc2ccccc2N)C(C)(C)c2ccccc21`, the inhibition is -25% in assay [1] and -9% (inactive) in assay [2].

As for `Oc1cc2c(cc1C(c1ccc(C(F)(F)F)cc1)N1CCN(c3ccccc3)CC1)OCO2` (stereo not given), the inhibition was 5% in assay [1] and 5.5% (inactive) in assay [2].

For the compound `O=C1CCC(C(=O)NC2CCCCCC2)=NN1`, the figures for the inhibition in assay [1] and in assay [2] were 11% and 18.5% (inactive), respectively.

In the case of `Oc1c(C(Nc2ccccn2)c2cccnc2)ccc2cccnc12` (stereo not given), the results for the inhibition in assay [1] and in assay [2] were -15% and 14% (inactive), respectively.

`Cc1ccccc1-n1cc[nH]c1=S`: the inhibition in assay [1] was 4.5%; in assay [2], 23.5% (inactive).

Turning to `CN1/C(=C\C=N\NC(N)=S)C(C)(C)c2ccccc21`, the inhibition in assay [1] is 29%; in assay [2] it was 85% (active).

For the compound `Cc1sc2ncnc(N3CCc4ccccc43)c2c1C`, the inhibition in assay [1] was 6%; in assay [2], 8.5% (inactive).

As to `Cc1nc2ccc(NC(=O)C3CCCC3)cc2s1`, the inhibition in assay [1] is 12.5%; in assay [2], 14% (inactive).

In the case of `N#Cc1c(N)sn(-c2ccccc2)c1=S`, the inhibition in assay [1] is 11.5%; in assay [2], 102% (active).

Regarding `Cc1csc(SCC(=O)c2ccc(S(=O)(=O)N3CCCCC3)cc2)n1`, the inhibition in assay [1] was 21.5%; in assay [2], 58.5% (inactive).

As to `COc1ccc(Cc2nnc3n2N=C(c2ccc(CNC(C)=O)o2)CS3)cc1`, the inhibition is 6% in assay [1] and 15.5% (inactive) in assay [2].

As for `CCC(C)N=C1NC(=O)C(CC(=O)NCc2ccccc2)S1` (stereo not given), the inhibition in assay [1] is 8.5%; in assay [2], 10.5% (inactive).

Regarding `CN(C)C(=O)CN1C(=O)c2ccccc2S1(=O)=O`, the inhibition is -3% in assay [1] and 2% (inactive) in assay [2].

As for `COc1cc(OC)c(OC)cc1CNC(=O)CCc1c(C)noc1C`, the values for the inhibition in assay [1] and in assay [2] were 0% and 11% (inactive), respectively.

Turning to `CCN(CC)C(=S)SSC(=S)N(CC)CC`, the inhibition is -13.5% in assay [1] and 96% (active) in assay [2].

Consider `NC(=S)Cc1nc2ccccc2[nH]1`, for which the inhibition in assay [1] is 27%; in assay [2] it was 98% (active).

Consider `Cc1ccc(C(=O)OCC(=O)Nc2ccc(N(C)C)cc2)c(C)c1`, for which the inhibition in assay [1] is -7.5%; in assay [2], 24.5% (inactive).

For `COc1ccc2c(Cl)c(-c3nnc4n3CCC4)sc2c1`, the inhibition in assay [1] is -3.5%; in assay [2], 6.5% (inactive).

`CCn1c(=O)c(=O)[nH]c2cc(C(=O)Nc3ccccc3N3CCOCC3)ccc21`: the inhibition was 19.5% in assay [1] and 16.5% (inactive) in assay [2].

As for `O=C(CN1CCN(S(=O)(=O)Cc2ccccc2)CC1)Nc1ccc2[nH]c(=O)[nH]c2c1`, the inhibition in assay [1] was 15.5%; in assay [2] it was 35.5% (inactive).

Turning to `c1ccc(NNC2=NCCCCC2)nc1`, the inhibition in assay [1] was 4.5%; in assay [2] it was 85% (active).

On to `COc1ccccc1C(=O)NC(=O)CSc1cccc[n+]1[O-]`, for which the results for the inhibition in assay [1] and in assay [2] were 10% and 16.5% (inactive), respectively.

With `Cc1cc(C(=O)CSc2ccccn2)c(C)n1Cc1cccs1`, the inhibition in assay [1] was 12%; in assay [2], 16% (inactive).

Turning to `O=C1CCc2ccccc2N1`, the inhibition in assay [1] was -5%; in assay [2] it was -11% (inactive).

Consider `N#Cc1ccccc1NC(=O)CN1CCNC(=O)C1`, for which the inhibition in assay [1] is 5%; in assay [2], 6% (inactive).

In the case of `CC(=O)Nc1ccc(/C=N/N2C(=O)c3ccccc3C2=O)cc1`, the inhibition in assay [1] is 14.5%; in assay [2], 13% (inactive).

Regarding `CN=c1scc(-c2ccccc2)n1/N=C/c1ccsc1`, the figures for the inhibition in assay [1] and in assay [2] were -7% and 6% (inactive), respectively.

As to `O=C1NC(c2cccc(O)c2O)Nc2sc3c(c21)CCC3` (stereo not given), the inhibition in assay [1] is 19%; in assay [2], 83% (active).

Regarding `O=c1[nH]nc(-c2ccco2)o1`, the results for the inhibition in assay [1] and in assay [2] were -7% and 96% (active), respectively.

Turning to `O=C(OCC(=O)N1CCC(Cc2ccccc2)CC1)c1ccc(O)cc1`, the inhibition in assay [1] was -7.5%; in assay [2] it was 2.5% (inactive).

For `CN(C)Cc1ccccc1C#N`, the values for the inhibition in assay [1] and in assay [2] were 1% and -3.5% (inactive), respectively.

For the compound `S=C(c1ccc(-c2ccccc2)o1)N1CCN(c2ccccc2)CC1`, the figures for the inhibition in assay [1] and in assay [2] were 13.5% and 97.5% (active), respectively.

Consider `CC(C)NC(=S)NNc1ncc(C(F)(F)F)cc1Cl`, for which the results for the inhibition in assay [1] and in assay [2] were 8% and 89% (active), respectively.

With `Ic1ccc(-c2ncc3ccccn23)cc1`, the inhibition is 11% in assay [1] and 17.5% (inactive) in assay [2].

For the compound `CCCn1c(C)cc(/C=C(\C#N)C(=O)Oc2c(C)ccc(C)c2C)c1C`, the inhibition is 2.5% in assay [1] and 17.5% (inactive) in assay [2].

With `Cc1c(C(=O)O)sc2nc(CSc3nnc(-c4ccc(F)cc4)n3C)[nH]c(=O)c12`, the values for the inhibition in assay [1] and in assay [2] were 2.5% and 3% (inactive), respectively.

Consider `Oc1c(C(c2ccccn2)N2CCN(c3ccc(F)cc3)CC2)cc(Cl)c2cccnc12` (stereo not given), for which the inhibition in assay [1] is -13.5%; in assay [2], 0.5% (inactive).

Consider `CCN(CC)C(=S)SCc1ncc(-c2ccccc2)o1`, for which the inhibition was 3.5% in assay [1] and 13% (inactive) in assay [2].

Regarding `CC(OC(=O)c1ccc(NS(=O)(=O)c2cccs2)cc1)c1nc2scc(-c3cccs3)c2c(=O)[nH]1` (stereo not given), the inhibition is 8.5% in assay [1] and 15.5% (inactive) in assay [2].

Regarding `COC(=O)C1=NC=CN2CCS(=O)(=O)N=C12`, the inhibition in assay [1] was 9.5%; in assay [2], 7% (inactive).

With `c1cc2n[nH]nc2cn1`, the inhibition is -4% in assay [1] and 12% (inactive) in assay [2].

In the case of `CCCCn1ccnc1C(=O)c1ccc(S(=O)(=O)N2CCCC2)cc1`, the inhibition was 1% in assay [1] and 8% (inactive) in assay [2].

On to `NC(=O)c1ccc(-c2ccccc2)o1`, for which the values for the inhibition in assay [1] and in assay [2] were 40% and 20% (inactive), respectively.

Turning to `Cc1cc(SCC(=O)O)n2c(nc3ccccc32)c1C#N`, the values for the inhibition in assay [1] and in assay [2] were 1% and 20% (inactive), respectively.

On to `CC(C)NC(=S)NNc1ccccc1C(F)(F)F`, for which the inhibition in assay [1] was -31%; in assay [2], 14% (inactive).

On to `CN(CC(=O)Nc1ccc(Cl)cc1)C(=O)c1ccc(OC(F)F)cc1`, for which the inhibition is 17% in assay [1] and 13% (inactive) in assay [2].

For the compound `CC1(C)C(=O)Nc2ccccc2N1C(=O)CSc1ncnc2ccccc12`, the inhibition in assay [1] is 10.5%; in assay [2], 18.5% (inactive).

For `Cc1ccc(S(=O)(=O)NCC(=O)OC2CCOC2=O)cc1` (stereo not given), the results for the inhibition in assay [1] and in assay [2] were 4% and -3% (inactive), respectively.

For the compound `CC(C)(C)Cc1nc2ccccc2[nH]1`, the inhibition was 18% in assay [1] and 20.5% (inactive) in assay [2].

As to `Cc1ccc2nc(N3CCCC3)nc(-c3ccccc3)c2c1`, the inhibition was 2.5% in assay [1] and 3% (inactive) in assay [2].

Take `NS(=O)(=O)c1cc(C(=O)O)cs1`: the inhibition in assay [1] was -4.5%; in assay [2], 3% (inactive).

On to `CC(=O)NS(=O)(=O)c1ccc(N)cc1`, for which the inhibition is 9.5% in assay [1] and -0.5% (inactive) in assay [2].

On to `COc1ccc2nc(NC(=O)c3ccco3)sc2c1`, for which the inhibition in assay [1] is 14.5%; in assay [2], 19% (inactive).

In the case of `CC(C)c1nc(C#N)c(NCc2cccnc2)o1`, the inhibition was 16.5% in assay [1] and 31% (inactive) in assay [2].

Consider `CCOC(=O)C(Sc1n[nH]c(N)n1)c1ccccc1` (stereo not given), for which the figures for the inhibition in assay [1] and in assay [2] were 13.5% and 15.5% (inactive), respectively.

With `COc1ccc(C(=O)OCc2ccccc2F)c(OC)c1OC`, the inhibition in assay [1] is 12.5%; in assay [2], 0% (inactive).

In the case of `Cc1nc(N2CCCC2)sc1C(=O)c1oc2ccccc2c1C`, the results for the inhibition in assay [1] and in assay [2] were 17% and 20% (inactive), respectively.

The values are drawn from PubChem BioAssay AID720554 (ICCB-Longwood Screening Facility, Harvard Medical School, 2013).
